33 molecules from PubChem BioAssay AID1347414 (National Center for Advancing Translational Sciences (NCATS), 2020) can be followed below.

Results filed as inconclusive are left out. The source made the active and inactive calls. Calls come from the whole dose curve; as a rule, active = well fitted inhibition curve with a large enough effect; inconclusive = small, poorly fitted or top-dose-only effect; inactive = no such curve, though single readings can be large or run the other way.
Potency is the fitted concentration of half-maximal effect.

The test is described as follows: qHTS to identify inhibitors of the type 1 interferon - major histocompatibility complex class I in skeletal muscle: Secondary screen by immunofluorescence. Note: nearly all actives have a fitted effect of over 70% in size. The conditions noted are these: C25cl48 myoblasts, IFN-b induced HLA-ABC immunofluorescence, 24 h; series mostly up to 49.8 µM. In a few lines: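 HLA-ABC immunofluorescence, with nuclear and cell-body stains, was quantified by laser scanning cytometry. Read-out followed 24 h of IFN-beta (4.0 ng/ml) stimulation of C25cl48 human myoblasts with compounds titrated 1:3 over 11 points from 50 uM, with ruxolitinib as inhibitor control.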
Background: In qHTS, concentration-response curves come from the screen itself.
Take `Cc1c[nH]c2nc(Nc3ccc(N4CCN(C)CC4)c(F)c3)nc(-c3cccc(CC#N)c3)c12`: the Potency was 1620 nM (active).
Next, `CC[C@@]1(O)C(=O)OCc2c1cc1n(c2=O)Cc2cc3c(CN(C)C)c(O)ccc3nc2-1`: 7260 nM (active).
`Cc1cc(O)c(-c2ccc([C@@H](C)CN(C)C)cc2)c2c1[nH]c(=O)c1sccc12`: the Potency was 81.4 nM (active).
In the case of `O=C(Nc1nc2cccc(-c3ccc(CN4CCS(=O)(=O)CC4)cc3)n2n1)C1CC1` it was 1820 nM (active); in that of `Cc1ccc(NC(=O)NCc2ccc3c(c2)CN(C2CCC(=O)NC2=O)C3=O)cc1Cl` (stereo not drawn), 8.1 nM (active); in that of `CC[C@H]1CN2CCc3cc(OC)c(OC)cc3[C@@H]2C[C@@H]1C[C@H]1NCCc2cc(OC)c(OC)cc21`, 129 nM (active).
Next, `Cc1cc2c(cc1CC(=O)c1sccc1S(=O)(=O)Nc1onc(C)c1Cl)OCO2`: “inactive”.
In the case of `COc1cc2c(cc1-c1c(C)noc1C)ncc1[nH]c(=O)n([C@H](C)c3ccccn3)c12` it was 4080 nM (active).
Take `Fc1ccc(CNc2ncnc3ccc(F)cc23)cc1`: the Potency entry was “inactive”.
Next, `CCCCC(=O)OCC(=O)[C@H]1[C@H](C)C[C@H]2[C@@H]3C[C@H](F)C4=CC(=O)C=C[C@]4(C)[C@@]3(F)[C@@H](O)C[C@@]21C`: “inactive”; `Cc1ccc(C(=O)Nc2ccc(CN3CCN(C)CC3)c(C(F)(F)F)c2)cc1C#Cc1cnc2[nH]ncc2c1`: 726 nM (active); `OCCCNc1cc(-c2ccnc(Nc3cccc(Cl)c3)n2)ccn1`: 81.4 nM (active).
Next, `CC(=O)c1cnc2ccc(-c3cc(Cl)c(O)c(Cl)c3)nc2c1NC1CCC(CN(C)C)CC1` (stereo not drawn): 45.8 nM (active).
Next, `CCCCC(=O)O[C@]1(C(=O)CO)[C@@H](C)C[C@H]2[C@@H]3CCC4=CC(=O)C=C[C@]4(C)[C@@]3(F)[C@@H](O)C[C@@]21C`: “inactive”.
For `NC(=O)Nc1sc(-c2ccc(F)cc2)cc1C(N)=O`, the Potency is 1450 nM (active).
In the case of `CCOc1cc2ncc(C#N)c(Nc3ccc(F)c(Cl)c3)c2cc1NC(=O)/C=C/CN(C)C` it was 4580 nM (active); in that of `CN1CC[C@H](c2c(O)cc(O)c3c(=O)cc(-c4ccccc4Cl)oc23)[C@H](O)C1`, 102 nM (active); in that of `Cc1cnc(Nc2ccc(N3CCN(C)CC3)cc2)nc1Nc1cccc(S(=O)(=O)NC(C)(C)C)c1`, 3640 nM (active).
Take `CN(c1ncccc1CNc1nc(Nc2ccc3c(c2)CC(=O)N3)ncc1C(F)(F)F)S(C)(=O)=O`: the Potency was 5760 nM (active).
In the case of `CC(C)[C@H](C(=O)Nc1ccc(C(=O)NO)cc1)c1ccccc1` it was 458 nM (active).
In the case of `Cc1ncc(-c2ccnc(Nc3ccc(S(C)(=O)=O)cc3)n2)n1C(C)C` it was 914 nM (active).
`CCCCc1nc2cc(/C=C/C(=O)NO)ccc2n1CCN(CC)CC`: the Potency was 364 nM (active).
In the case of `COC(=O)Nc1nc2ccc(C(=O)c3ccc(F)cc3)cc2[nH]1` it was “inactive”.
Turning to `Cc1cc(Nc2nc(N[C@@H](C)c3ncc(F)cn3)ncc2Cl)n[nH]1`, the Potency was 647 nM (active).
In the case of `O=C(CCCCCCC(=O)Nc1ccccc1)NO` it was 914 nM (active); in that of `COc1cc(C(=O)N2CCC(N3CCN(C)CC3)CC2)ccc1Nc1ncc2c(n1)N(C)c1ccccc1C(=O)N2C`, 6470 nM (active).
Next, `COCCN1CCN(Cc2ccc(-c3n[nH]c4c3C(=O)c3c(NC(=O)NN5CCOCC5)cccc3-4)cc2)CC1`: 51.4 nM (active).
As for `Nc1nc(Nc2ccc(S(N)(=O)=O)cc2)nn1C(=O)c1c(F)cccc1F`, the Potency was 2050 nM (active).
For `CCc1c2c(nc3ccc(O)cc13)-c1cc3c(c(=O)n1C2)COC(=O)[C@]3(O)CC`, the Potency was 2570 nM (active).
Next, `C=CC(=O)N1CC/C(=C\c2ccc(F)c([N+](=O)[O-])c2)C(=O)/C(=C/c2ccc(F)c([N+](=O)[O-])c2)C1`: 182 nM (active); `CC(=O)NCC(=O)N1[C@@H]2CC[C@H]1c1ccc(Nc3ncc(C(F)(F)F)c(NC4CCC4)n3)cc12`: 14500 nM (active); `CN1CCN(Cc2ccc(NC(=O)Nc3ccc(Oc4cc(NC(=O)C5CC5)ncn4)cc3)cc2C(F)(F)F)CC1`: 64.7 nM (active).
Turning to `CS[C@H]1SC[C@@H]2C(=O)N(C)[C@H](C(C)C)C(=O)OC[C@H](NC(=O)c3cnc4ccccc4n3)C(=O)N[C@H](C)C(=O)N(C)[C@H]1C(=O)N(C)[C@H](C(C)C)C(=O)OC[C@H](NC(=O)c1cnc3ccccc3n1)C(=O)N[C@H](C)C(=O)N2C`, the Potency was 4.1 nM (active).
